The source of these data is publication PMC11006913.

Test in all cases: PBM; 200 nM protein, PBS
What all share (details): dsDNA, one strand shown

In test [1] the target is NKX3-2 (Homo sapiens, UniProt P78367 192-278, P234S).
Test [2] has as its target NKX3-2 (Homo sapiens, UniProt P78367 192-278).
A further test addresses T1, NKX2-6 (Homo sapiens, UniProt A6NCS4 118-204, F151L).
T1 sequence: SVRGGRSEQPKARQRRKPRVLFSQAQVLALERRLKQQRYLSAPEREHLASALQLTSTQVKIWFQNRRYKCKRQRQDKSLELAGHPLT

Another test deals with T2, PAX4 (Homo sapiens, UniProt O43316 9-242, R227W).
T2 sequence: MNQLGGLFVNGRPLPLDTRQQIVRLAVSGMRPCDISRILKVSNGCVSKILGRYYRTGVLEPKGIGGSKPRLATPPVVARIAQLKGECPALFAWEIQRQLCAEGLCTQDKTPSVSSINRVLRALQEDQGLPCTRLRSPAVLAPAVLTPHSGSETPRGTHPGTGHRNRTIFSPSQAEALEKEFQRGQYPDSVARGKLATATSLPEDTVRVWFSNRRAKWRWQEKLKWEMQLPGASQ

A further test deals with HOXC9 (Homo sapiens, UniProt P31274 178-260, R222W).
In the next test the target is HOXD13 (Homo sapiens, UniProt P35453 263-343, T313A).
Chain of HOXD13 (P35453 263-343 T313A): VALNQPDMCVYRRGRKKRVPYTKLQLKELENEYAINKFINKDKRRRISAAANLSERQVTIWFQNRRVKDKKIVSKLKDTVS

Chain of NKX3-2 (Homo sapiens, UniProt P78367 192-278, P234S) (P78367 192-278 P234S): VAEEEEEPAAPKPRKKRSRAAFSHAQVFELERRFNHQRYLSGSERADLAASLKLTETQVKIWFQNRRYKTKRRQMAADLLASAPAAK
Chain of NKX3-2 (Homo sapiens, UniProt P78367 192-278) (P78367 192-278): as the sequence (P78367 192-278 P234S) above, with S43P counted along it
Chain of HOXC9 (P31274 178-260 R222W): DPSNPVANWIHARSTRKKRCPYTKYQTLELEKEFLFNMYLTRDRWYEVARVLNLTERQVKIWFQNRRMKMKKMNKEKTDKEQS

Consider TAAGAACA, for which the binding signal was 11.4 upbm affinity estimate (log intensity, higher = more binding, comparable within an allelic series) in the test with NKX3-2 [1] and 11.5 upbm affinity estimate (log intensity, higher = more binding, comparable within an allelic series) in the test with NKX3-2 [2].

Regarding CGGTTGAC, the binding signal with NKX3-2 [1] was 10.5 upbm affinity estimate (log intensity, higher = more binding, comparable within an allelic series); in the test with NKX3-2 [2] it was 10.5 upbm affinity estimate (log intensity, higher = more binding, comparable within an allelic series).

Turning to CAAGTGTC, in the test with NKX2-6, the binding signal was 10.6 upbm affinity estimate (log intensity, higher = more binding, comparable within an allelic series).

For GACGGGAC, the binding signal was 10.5 upbm affinity estimate (log intensity, higher = more binding, comparable within an allelic series) with NKX3-2 [1] and 10.5 upbm affinity estimate (log intensity, higher = more binding, comparable within an allelic series) with NKX3-2 [2].

Consider CACTTACG, for which the binding signal is 12.7 upbm affinity estimate (log intensity, higher = more binding, comparable within an allelic series) with NKX3-2 [1] and 12.8 upbm affinity estimate (log intensity, higher = more binding, comparable within an allelic series) in the test with NKX3-2 [2].

As for ATTATTAG, in the test with PAX4, the binding signal was 10.9 upbm affinity estimate (log intensity, higher = more binding, comparable within an allelic series).

ATAAAAAA: in the test with HOXC9, the binding signal is 11.1 upbm affinity estimate (log intensity, higher = more binding, comparable within an allelic series).

Turning to CGGTGAGC, the binding signal is 10.6 upbm affinity estimate (log intensity, higher = more binding, comparable within an allelic series) in the test with NKX3-2 [1] and 10.7 upbm affinity estimate (log intensity, higher = more binding, comparable within an allelic series) with NKX3-2 [2].

As to CTGTAAAA, in the test with HOXD13, the binding signal was 11.6 upbm affinity estimate (log intensity, higher = more binding, comparable within an allelic series).

Turning to AAGTGTCT, the binding signal in the test with NKX2-6 was 10.6 upbm affinity estimate (log intensity, higher = more binding, comparable within an allelic series).

Regarding ATTAAAAA, the binding signal in the test with HOXC9 is 11 upbm affinity estimate (log intensity, higher = more binding, comparable within an allelic series).

Regarding CGAGTGCA, the binding signal with NKX3-2 [1] was 11.7 upbm affinity estimate (log intensity, higher = more binding, comparable within an allelic series); with NKX3-2 [2], 11.8 upbm affinity estimate (log intensity, higher = more binding, comparable within an allelic series).

As for CGTGGGAA, the binding signal is 10.6 upbm affinity estimate (log intensity, higher = more binding, comparable within an allelic series) with NKX3-2 [1] and 10.6 upbm affinity estimate (log intensity, higher = more binding, comparable within an allelic series) with NKX3-2 [2].

Take ACAAGTGT: the binding signal with NKX2-6 is 10.6 upbm affinity estimate (log intensity, higher = more binding, comparable within an allelic series).

With ATAAAATC, the binding signal with HOXC9 is 11.1 upbm affinity estimate (log intensity, higher = more binding, comparable within an allelic series).

For ACTTAAGG, the binding signal with NKX2-6 is 10.6 upbm affinity estimate (log intensity, higher = more binding, comparable within an allelic series).

Turning to AACACTTG, the binding signal in the test with NKX2-6 is 10.8 upbm affinity estimate (log intensity, higher = more binding, comparable within an allelic series).

Regarding CCCACGGG, the binding signal is 10.3 upbm affinity estimate (log intensity, higher = more binding, comparable within an allelic series) in the test with NKX3-2 [1] and 10.3 upbm affinity estimate (log intensity, higher = more binding, comparable within an allelic series) with NKX3-2 [2].

Take ACTATTAA: in the test with HOXD13, the binding signal was 11.6 upbm affinity estimate (log intensity, higher = more binding, comparable within an allelic series).

Consider AATAAATT, for which the binding signal in the test with HOXC9 was 11.1 upbm affinity estimate (log intensity, higher = more binding, comparable within an allelic series).

AAGTGCTA: the binding signal in the test with NKX2-6 is 10.6 upbm affinity estimate (log intensity, higher = more binding, comparable within an allelic series).

On to CGCGGCCG, for which the binding signal is 10.2 upbm affinity estimate (log intensity, higher = more binding, comparable within an allelic series) with NKX3-2 [1] and 10.2 upbm affinity estimate (log intensity, higher = more binding, comparable within an allelic series) in the test with NKX3-2 [2].

Take AGAAGAGG: the binding signal is 11.6 upbm affinity estimate (log intensity, higher = more binding, comparable within an allelic series) in the test with NKX3-2 [1] and 11.7 upbm affinity estimate (log intensity, higher = more binding, comparable within an allelic series) with NKX3-2 [2].

On to AGCACTTC, for which the binding signal was 12.4 upbm affinity estimate (log intensity, higher = more binding, comparable within an allelic series) with NKX3-2 [1] and 12.4 upbm affinity estimate (log intensity, higher = more binding, comparable within an allelic series) in the test with NKX3-2 [2].

For the sequence CCGAGTAC, the binding signal is 11.5 upbm affinity estimate (log intensity, higher = more binding, comparable within an allelic series) in the test with NKX3-2 [1] and 11.6 upbm affinity estimate (log intensity, higher = more binding, comparable within an allelic series) with NKX3-2 [2].

In the case of AAGAGTGG, the binding signal is 12.5 upbm affinity estimate (log intensity, higher = more binding, comparable within an allelic series) with NKX3-2 [1] and 12.7 upbm affinity estimate (log intensity, higher = more binding, comparable within an allelic series) with NKX3-2 [2].

Take TCTGGGCA: the binding signal with NKX3-2 [1] was 10.6 upbm affinity estimate (log intensity, higher = more binding, comparable within an allelic series); in the test with NKX3-2 [2], 10.6 upbm affinity estimate (log intensity, higher = more binding, comparable within an allelic series).

Turning to AAGCCGCC, the binding signal was 10.7 upbm affinity estimate (log intensity, higher = more binding, comparable within an allelic series) with NKX3-2 [1] and 10.7 upbm affinity estimate (log intensity, higher = more binding, comparable within an allelic series) in the test with NKX3-2 [2].

Take ATCCCGCC: the binding signal with NKX3-2 [1] is 10.7 upbm affinity estimate (log intensity, higher = more binding, comparable within an allelic series); with NKX3-2 [2], 10.7 upbm affinity estimate (log intensity, higher = more binding, comparable within an allelic series).

As for AGGTTGTG, the binding signal with NKX3-2 [1] was 10.7 upbm affinity estimate (log intensity, higher = more binding, comparable within an allelic series); with NKX3-2 [2], 10.7 upbm affinity estimate (log intensity, higher = more binding, comparable within an allelic series).

CAAAGAGG: the binding signal with NKX3-2 [1] is 11.9 upbm affinity estimate (log intensity, higher = more binding, comparable within an allelic series); in the test with NKX3-2 [2], 12 upbm affinity estimate (log intensity, higher = more binding, comparable within an allelic series).

In the case of CCACTCAG, the binding signal in the test with NKX3-2 [1] was 12.6 upbm affinity estimate (log intensity, higher = more binding, comparable within an allelic series); with NKX3-2 [2] it was 12.7 upbm affinity estimate (log intensity, higher = more binding, comparable within an allelic series).

As for CTCTAGAG, the binding signal is 10.9 upbm affinity estimate (log intensity, higher = more binding, comparable within an allelic series) in the test with NKX3-2 [1] and 10.9 upbm affinity estimate (log intensity, higher = more binding, comparable within an allelic series) with NKX3-2 [2].

Consider CCCCCAAA, for which the binding signal was 10.7 upbm affinity estimate (log intensity, higher = more binding, comparable within an allelic series) in the test with NKX3-2 [1] and 10.7 upbm affinity estimate (log intensity, higher = more binding, comparable within an allelic series) with NKX3-2 [2].

CCGCTCAG: the binding signal with NKX3-2 [1] is 10.6 upbm affinity estimate (log intensity, higher = more binding, comparable within an allelic series); with NKX3-2 [2], 10.6 upbm affinity estimate (log intensity, higher = more binding, comparable within an allelic series).
